Among the data in PubChem BioAssay (NCATS) are outcome and Potency values, retold here.

A number with no mark means an inactive call. Results filed as inconclusive are left out. Activity calls are given as the source filed them. Unless noted, the call rests on the fitted dose curve; in most records, active means well fitted curve in the direction sought with a large enough effect; inconclusive means small, poorly fitted or top-dose-only effect, or another doubt; inactive means no such curve, though single readings can be large; an effect the other way counts as inactive or inconclusive. Numbered stars: 1 amine (or outer) side, 2 acyl side, 3 side chain; on linkers, the order of the positions; unused ones are H or OH. Bridge positions count the residues as written; N and C are the ends. Square brackets hold non-standard residues; d marks the D form. Peptide text beside a SMILES is read from it. I, II: the chains in the order shown. Actinocin(9to1) = Cc1c2oc3c(C)ccc(C(=O)[*:1])c3nc-2c(C(=O)[*:2])c(N)c1=O; NMeV = CN[C@H](C(=O)O)C(C)C; Sar = CNCC(=O)O

A short description of test [1]: Confirmation and Secondary Assay for Modulators of Hemoglobin Beta Chain Splicing at IVS2 654 locus (AID 910).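 Further: HeLa cells stably carrying EGFP split by mutant beta-globin IVS2-654 intron.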 The gist of the method: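 HeLa cells stably expressing EGFP interrupted by β-globin IVS2-654 intron, seeded overnight in Opti-MEM/2% FCS, then treated 2 days at 37 °C. Restored splicing read as total peak GFP intensity per well by laser scanning cytometry (488 nm excitation, 500–520 nm emission); 500 nM antisense PNA as control.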

Test [2] in a line: Cell Viability - LYMP2-001 (AID 921). Further: nearly all actives have a fitted effect of over 70% in size. Further: potency means the concentration at half of the fitted maximal effect. In a few lines:
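Human lymphoblastoid LYMP2-001 cells, 2500 per well, in complete medium, treated 24 h at 37 C. Viability from cellular ATP by CellTiter-Glo luminescence; AC50 from Hill-equation fits of qHTS concentration-response.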

The nature of test [3]: Cell Viability - LYMP1-002 - Assay at 16 hr (AID 948). Further: potency means the concentration at half of the fitted maximal effect. In a few lines: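 LYMP1-002 human lymphoblastoid cells, 2500/well, were treated with compounds for 16 hr at 37 C in complete medium. Viability was read as intracellular ATP by CellTiter-Glo luminescence, and AC50 was derived from a Hill fit to concentration-response data.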
Test [4] is described as follows: Cell Viability - LYMP1-003 - Assay at 24 hr (AID 963). Further: potency means the concentration at half of the fitted maximal effect. In a few lines: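 Concentration-response qHTS: ATP loss measured by CellTiter-Glo luminescence after 24 h compound exposure at 37 C. Cells were LYMP1-003 human lymphoblastoid, 2500 per well. AC50 derived via standard Hill equation modeling.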
Test [5] can be described thus: Cell Viability - LYMP1-003 - Assay at 40 hr (AID 964). Further: nearly all actives have a fitted effect of over 60% in size. Further: potency means the concentration at half of the fitted maximal effect. In a few lines:
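Viability is taken as cellular ATP, read by CellTiter-Glo luminescence after 40 h of compound exposure at 37 C. Cells: human lymphoblastoid line LYMP1-003 at 2500/well; AC50 values derived by Hill-equation fitting of concentration-response data.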

The nature of test [6]: Confirmation and Secondary Assay for Modulators of Hemoglobin Beta Chain Splicing at IVS2 705 locus (AID 930).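 Further: HeLa cells stably expressing the EGFP-705 splicing reporter; GFP fluorescence per well restored by corrected splicing of the IVS2-705 intron in EGFP; series mostly up to about 46 µM.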 The gist of the method:
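Assay measures total GFP intensity per well in HeLa EGFP-705 cells after 2 days with compound; mis-splicing normally truncates EGFP, so fluorescence indicates corrected splicing.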

The nature of test [7]: qHTS Assay for Identification of Small Molecule Agonists for Thrombopoietin (TPO) Signaling Pathway (AID 917). The gist of the method: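 Stimulation at the TPO EC50 (26 pM final) was used to detect activators. Ba/F3 mouse cells bearing human TPO receptor and a luciferase reporter under the Glycoprotein IIb promoter were exposed to compounds for 24 hrs at 37 C.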
On the technique in general: qHTS replaces the single test concentration by a dilution series.

The target in test [8] is Muscarinic acetylcholine receptor M1 (Rattus norvegicus) (UniProt P08482). Description: qHTS Assay for Antagonists of Acetylcholine Muscarinic M1 Receptor: Measurement of IP-One Response (AID 944). Further: nearly all actives have a fitted effect of over 75% in size. In a few lines:
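IP1 accumulation measured via TR-FRET between d2-IP1 and Eu-cryptate anti-IP1 antibody after carbachol (200 nM, EC80) stimulation for 30 min; rat M1-transfected CHO cells received compound 10 min before agonist.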

The target in test [9] is Pyruvate kinase (Leishmania mexicana) (UniProt Q27686). Description: qHTS Validation Assay for Inhibitors of Leishmania Mexicana Pyruvate Kinase (AID 945). The gist of the method: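 Pyruvate kinase activity of E451W LmPYK (0.2 nM) was followed as ATP output after 1 h at room temperature with 0.5 mM PEP and 0.1 mM ADP, detected by PKLight luminescence.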
In test [10] the target is Pyruvate kinase PKM (Homo sapiens) (UniProt P14618). The test can be described thus: qHTS Assay for Activators of Human Muscle Pyruvate Kinase (AID 954; active means well fitted curve in the direction sought with a large enough effect, not every such curve was filed as active). The gist of the method:
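Compound pinned into substrate mix (0.5 mM PEP, 0.1 mM ADP), then 0.1 nM PKM2 added; 1 h, RT. Stop/detection luciferase reagent added, luminescence read. Normalized to no-inhibition and no-enzyme or reference-inhibitor controls.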

A short description of test [11]: MultiTox-Fluor Cytotoxicity Assay - LYMP1-001 - Dead Cells (AID 946). Further: potency means the concentration at half of the fitted maximal effect. In a few lines: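 LYMP1-001 lymphoblastoid cells (2500/well) treated 16 h at 37 C. Dead-cell protease cleavage of bis-AAF-R110 read at Ex/Em 485/520. Normalized to DMSO and 15 uM tetraoctylammonium bromide; AC50 from Hill fits.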
Test [12] is described as follows: MultiTox-Fluor Cytotoxicity Assay - LYMP1-001 - Live Cells (AID 947). Further: potency means the concentration at half of the fitted maximal effect.
Test [13] can be described thus: MultiTox-Fluor Cytotoxicity Assay - LYMP1-002 - Dead Cells (AID 960). Further: nearly all actives have a fitted effect of over 60% in size. Further: potency means the concentration at half of the fitted maximal effect. In a few lines: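 Dead-cell fluorescence (Ex/Em 485/520) after 16 h compound exposure at 37 C of LYMP1-002 lymphoblastoid cells in complete medium; AC50 by Hill equation, with data scaled between DMSO and 15 uM tetraoctylammonium bromide.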
Test [14] is described as follows: MultiTox-Fluor Cytotoxicity Assay - LYMP1-003 - Dead Cells (AID 961). Further: nearly all actives have a fitted effect of over 70% in size. Further: potency means the concentration at half of the fitted maximal effect. In a few lines:
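LYMP1-003 human lymphoblastoid cells (2500/well) exposed to compound 16 h at 37 C in complete medium; dead-cell protease read with bis-AAF-R110 fluorescence (Ex/Em 485/520) after 60 min at room temperature. Normalized to DMSO and 15 uM tetraoctylammonium bromide; AC50 from Hill fit.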

The nature of test [15]: MultiTox-Fluor Cytotoxicity Assay - LYMP1-003 - Live Cells (AID 962). Further: potency means the concentration at half of the fitted maximal effect. In a few lines: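 Live-cell protease activity (GF-AFC substrate, 405/510 nm, 60 min at room temperature) after 16 h, 37 C compound exposure of human lymphoblastoid LYMP1-003 cells; concentration-response fitted to the Hill equation for AC50.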

Pyruvate kinase PKM (Homo sapiens), sequence (P14618 whole entry, looked up): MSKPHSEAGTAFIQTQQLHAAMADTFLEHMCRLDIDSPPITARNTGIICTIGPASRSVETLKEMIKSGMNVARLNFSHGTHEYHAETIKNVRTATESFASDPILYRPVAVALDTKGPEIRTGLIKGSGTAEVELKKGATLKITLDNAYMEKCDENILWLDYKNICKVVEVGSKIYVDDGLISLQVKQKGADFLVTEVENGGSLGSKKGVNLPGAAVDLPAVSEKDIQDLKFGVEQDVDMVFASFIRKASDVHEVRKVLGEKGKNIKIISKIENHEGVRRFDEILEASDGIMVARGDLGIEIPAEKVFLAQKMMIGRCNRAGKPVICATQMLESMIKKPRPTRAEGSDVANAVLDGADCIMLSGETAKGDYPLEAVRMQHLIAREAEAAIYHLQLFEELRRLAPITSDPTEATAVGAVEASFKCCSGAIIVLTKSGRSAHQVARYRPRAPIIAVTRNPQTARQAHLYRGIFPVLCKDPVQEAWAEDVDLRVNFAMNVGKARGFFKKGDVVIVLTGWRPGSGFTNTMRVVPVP
Pyruvate kinase (Leishmania mexicana), sequence (Q27686 2-499 E452W): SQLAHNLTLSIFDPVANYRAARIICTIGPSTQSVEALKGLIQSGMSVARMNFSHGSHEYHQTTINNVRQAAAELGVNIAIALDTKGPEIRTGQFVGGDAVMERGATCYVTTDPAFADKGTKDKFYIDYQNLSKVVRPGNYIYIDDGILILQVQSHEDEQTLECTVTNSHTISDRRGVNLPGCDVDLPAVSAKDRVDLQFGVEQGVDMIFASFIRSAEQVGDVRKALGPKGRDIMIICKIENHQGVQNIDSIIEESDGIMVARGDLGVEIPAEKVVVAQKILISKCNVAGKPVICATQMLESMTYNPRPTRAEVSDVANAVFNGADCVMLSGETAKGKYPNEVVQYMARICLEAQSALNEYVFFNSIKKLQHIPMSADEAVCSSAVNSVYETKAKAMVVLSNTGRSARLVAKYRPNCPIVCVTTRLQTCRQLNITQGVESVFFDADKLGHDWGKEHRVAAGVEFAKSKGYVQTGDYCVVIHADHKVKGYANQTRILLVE
Muscarinic acetylcholine receptor M1 (Rattus norvegicus), sequence (P08482 whole entry, looked up): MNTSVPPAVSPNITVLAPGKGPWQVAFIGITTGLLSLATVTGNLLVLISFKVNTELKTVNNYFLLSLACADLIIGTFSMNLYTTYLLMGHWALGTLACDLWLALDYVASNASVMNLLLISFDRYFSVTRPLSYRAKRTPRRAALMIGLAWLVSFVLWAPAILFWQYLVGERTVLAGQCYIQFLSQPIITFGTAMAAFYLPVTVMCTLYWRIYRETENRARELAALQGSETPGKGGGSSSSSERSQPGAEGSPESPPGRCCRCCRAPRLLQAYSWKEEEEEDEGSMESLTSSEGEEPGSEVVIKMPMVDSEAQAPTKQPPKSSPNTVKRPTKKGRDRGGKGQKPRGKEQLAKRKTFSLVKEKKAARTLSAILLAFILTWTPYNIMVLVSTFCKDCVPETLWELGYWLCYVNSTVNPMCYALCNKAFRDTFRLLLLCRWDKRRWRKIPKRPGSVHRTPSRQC

In the case of `CC(C)(C)CC(C)(C)c1ccc(OCCOCC[N+](C)(C)Cc2ccccc2)cc1`, the result in test [1] was inactive. Further, the Potency is 20000 nM (active) in test [2], 50100 nM (active) in test [3], 50100 nM (active) in test [4] and 31600 nM (active) in [5].

Regarding `c1ccc(-c2ccc(C(c3ccccc3)n3ccnc3)cc2)cc1` (stereo not given), the outcome in test [1] and in [6] was inactive.

Regarding `CC(C)(Oc1ccc(Cl)cc1)C(=O)O`, the call in test [1] and in [6] was inactive.

Turning to `Nc1cc(Cl)c(NC2=NCCN2)c(Cl)c1`, the compound was called inactive in test [7], in [9] and in test [10]. Besides, in [8], the Potency result was “inactive”.

Consider `COc1cccc2c1C(=O)c1c(O)c3c(c(O)c1C2=O)C[C@@](O)(C(=O)CO)C[C@@H]3O[C@H]1C[C@H](N)[C@H](O)[C@H](C)O1`, for which the Potency in test [2] was 501 nM (active); in [11] it was 2510 nM (active); in [12], 1580 nM (active); in test [3] it was 3160 nM (active); in test [13] it was 3160 nM (active); in [14], 6310 nM (active). Further, the Potency in test [15] was 794 nM (active); in test [4], 1260 nM (active); in test [5], 398 nM (active).

As to `Oc1ccc(Cl)cc1Sc1cc(Cl)ccc1O`, the Potency entry in [11] and in test [15] was “inactive” throughout.

With `CC(C)COC(=O)OCN1C(=O)CN(CCN2CC(=O)N(COC(=O)OCC(C)C)C(=O)C2)CC1=O`, the Potency entry in test [8] is “inactive”. The call in test [9] and in test [10] was inactive.

Turning to `O=C(O)CCCCC(=O)O`, the Potency result in test [2], in [11], in test [12], in [3], in [13] and in test [14] was “inactive” each time. Further, the Potency entry in test [15], in test [4] and in test [5] was “inactive” each time.

In the case of `CCN(CCCCOC(=O)c1ccc(OC)c(OC)c1)C(C)Cc1ccc(OC)cc1` (stereo not given), the compound was classed as inactive in test [1] and in test [6].

Consider `CN1CCC[C@@H]1c1cccnc1`, for which the result in [7], in test [9] and in [10] was inactive.

Take `CC(CCc1ccccc1)NCC(O)c1ccc(O)c(C(N)=O)c1` (stereo not given): the result in [1] and in test [6] was inactive.

Regarding `COc1cccc2c1C(=O)c1c(O)c3c(c(O)c1C2=O)C[C@@](O)(C(C)=O)C[C@@H]3O[C@H]1C[C@H](N)[C@H](O)[C@H](C)O1`, the Potency in [2] was 1580 nM (active); in test [11] it was 501 nM (active); in test [12], 631 nM (active); in test [3], 794 nM (active); in test [13], 12600 nM (active); in [14] it was 1000 nM (active). In addition, the Potency in test [15] is 501 nM (active); in test [4] it was 1000 nM (active); in [5], 398 nM (active).

As for `CCn1cc(C(=O)O)c(=O)c2cnc(N3CCCC3)nc21`, the outcome in test [1] and in test [6] was inactive.

Turning to `CCCC1O[C@@H]2C[C@H]3[C@@H]4CCC5=CC(=O)C=C[C@]5(C)[C@H]4[C@@H](O)C[C@]3(C)[C@]2(C(=O)CO)O1` (stereo not given in full), the outcome in test [9] and in test [10] was inactive.

As for `C/C=C(/C(=C/C)c1ccc(O)cc1)c1ccc(O)cc1`, the outcome in test [1] and in [6] was inactive.

On to `O=C(OCC(O)CO)c1ccccc1Nc1ccnc2cc(Cl)ccc12` (stereo not given), for which the result in test [1] and in test [6] was inactive.

With `CC(O)C(=O)O` (stereo not given), the Potency entry in test [2], in test [11], in test [12], in test [3], in [13] and in test [14] was “inactive” in each case. Besides, the Potency result in test [15], in test [4] and in [5] was “inactive” throughout.

In the case of `Cc1c(C(N)=O)cc([N+](=O)[O-])cc1[N+](=O)[O-]`, the call in test [1] and in [6] was inactive.

Turning to `Cc1c2oc3c(C)ccc(C(=O)N[C@@H]4C(=O)N[C@H](C(C)C)C(=O)N5CCC[C@H]5C(=O)N(C)CC(=O)N(C)[C@@H](C(C)C)C(=O)O[C@@H]4C)c3nc-2c(C(=O)N[C@@H]2C(=O)N[C@H](C(C)C)C(=O)N3CCC[C@H]3C(=O)N(C)CC(=O)N(C)[C@@H](C(C)C)C(=O)O[C@@H]2C)c(N)c1=O` (I: T[dV]P[Sar][NMeV] / II: T[dV]P[Sar][NMeV]; ester I:1-I:C, II:1-II:C; linker I:N-II:N via Actinocin(9to1)), the Potency in test [11] was 12.6 nM (active); in test [13] it was 25.1 nM (active); in test [14], 50.1 nM (active); in [5], 5 nM (active).
